PubChem BioAssay AID1159580 (chemical genetic matrix, 2015)
“And” between values parts separate entries of the source, which are not always exact repeats. Equal values may be shown once. Among all 5,500 compounds or so, about 2,000 (36%) were called active. Inconclusive results (about 18%) are left out. Rule as the data show it: active = normalized growth mostly below about 0.91 (no sharp cut-off); inconclusive = no clear call, values can overlap the other calls; inactive = mostly above about 0.92. This is one part of the list.

Assay: chemical genetic growth profiling, strain panel (AID 1159580);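 also: tested at 20 µM; growth read once vehicle control cultures reached saturation at 30 °C; 1 = growth at the plate median or of vehicle wells; lower values mean less growth of the strain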
Conditions: S. cerevisiae deletion strains, growth OD

Measured: normalized growth

C=C[C@H]1CN2CC[C@H]1C[C@@H]2[C@H](O)c1ccnc2ccccc12
inactive: locus YAL013W, strain DEP1, stronger effect = lower value 1 | locus YAL021C, strain ccr4, stronger effect = lower value 1.01 | locus YAL026C, strain drs2, stronger effect = lower value 0.994 | locus YAL030W, strain snc1, stronger effect = lower value 0.999 | locus YBL061C, strain skt5, stronger effect = lower value 0.992 | locus YBR009C, strain hhf1, stronger effect = lower value 0.988 | locus YBR021W, strain FUR4, stronger effect = lower value 1.02 | locus YBR023C, strain chs3, stronger effect = lower value 0.981 | locus YBR171W, strain sec66, stronger effect = lower value 0.988 | locus YBR229C, strain ROT2, stronger effect = lower value 0.995 | locus YBR231C, strain swc5, stronger effect = lower value 0.989 | locus YBR279W, strain paf1, stronger effect = lower value 0.996 | locus YCL011C, strain gbp2, stronger effect = lower value 0.988 | locus YCL016C, strain dcc1, stronger effect = lower value 0.979 | locus YCL029C, strain bik1, stronger effect = lower value 0.973 | locus YCL069W, strain vba3, stronger effect = lower value 0.987 | locus YCR088W, strain abp1, stronger effect = lower value 0.994 | locus YDL005C, strain med2, stronger effect = lower value 0.975 | locus YDL035C, strain GPR1, stronger effect = lower value 1.02 | locus YDL040C, strain nat1, stronger effect = lower value 0.983 | locus YDL074C, strain BRE1, stronger effect = lower value 0.999 | locus YDL101C, strain DUN1, stronger effect = lower value 0.985 | locus YDL134C, strain PPH21, stronger effect = lower value 0.997 | locus YDL185W, strain tfp1, stronger effect = lower value 0.976 | locus YDL192W, strain arf1, stronger effect = lower value 0.98 | locus YDR001C, strain nth1, stronger effect = lower value 0.985 | locus YDR069C, strain doa4, stronger effect = lower value 0.996 | locus YDR101C, strain arx1, stronger effect = lower value 0.985 | locus YDR137W, strain rgp1, stronger effect = lower value 0.99 | locus YDR150W, strain NUM1, stronger effect = lower value 0.986 | locus YDR159W, strain sac3, stronger effect = lower value 1.02 | locus YDR162C, strain NBP2, stronger effect = lower value 0.988 | locus YDR195W, strain ref2 0.989 | locus YDR297W, strain sur2, stronger effect = lower value 1.01 | locus YDR318W, strain mcm21, stronger effect = lower value 0.985 | locus YDR334W, strain swr1, stronger effect = lower value 0.977 | locus YDR335W, strain msn5, stronger effect = lower value 0.99 | locus YDR388W, stronger effect = lower value 0.988 | locus YDR392W, strain spt3, stronger effect = lower value 0.973 | locus YDR502C, strain sam2, stronger effect = lower value 0.982 | locus YEL003W, strain gim4, stronger effect = lower value 0.989 | locus YEL037C, strain rad23, stronger effect = lower value 0.983 | locus YEL061C, strain CIN8 (second series), stronger effect = lower value 0.993 | locus YEL061C, strain CIN8, stronger effect = lower value 0.998 | locus YER015W, strain faa2, stronger effect = lower value 0.986 | locus YER016W, strain bim1, stronger effect = lower value 0.987 | locus YER110C, stronger effect = lower value 0.981 | locus YER111C, strain swi4, stronger effect = lower value 0.975 | locus YER155C, strain BEM2 (second series), stronger effect = lower value 0.972 | locus YER155C, strain BEM2, stronger effect = lower value 0.995 | locus YER167W, strain BCK2, stronger effect = lower value 1 | locus YFR010W, strain ubp6, stronger effect = lower value 0.999 | locus YGL078C, strain dbp3, stronger effect = lower value 1.01 | locus YGL086W, strain mad1, stronger effect = lower value 1.01 | locus YGL167C, strain pmr1, stronger effect = lower value 0.993 | locus YGL173C, strain kem1, stronger effect = lower value 0.981 | locus YGL227W, strain vid30, stronger effect = lower value 0.984 | locus YGL240W, strain doc1, stronger effect = lower value 0.986 | locus YGL248W, strain PDE1, stronger effect = lower value 0.994 | locus YGL253W, strain hxk2, stronger effect = lower value 0.994 | locus YGR078C, strain PAC10, stronger effect = lower value 0.988 | locus YGR135W, strain pre9, stronger effect = lower value 0.978 | locus YGR229C, strain SMI1, stronger effect = lower value 1.02 | locus YGR252W, strain gcn5, stronger effect = lower value 1.17 | locus YHR013C, strain ard1, stronger effect = lower value 0.962 | locus YHR027C, strain rpn1, stronger effect = lower value 0.992 | locus YHR030C, strain SLT2, stronger effect = lower value 0.994 and 0.988 | locus YHR079C, strain IRE1 (second series), stronger effect = lower value 0.979 | locus YHR079C, strain IRE1, stronger effect = lower value 1 | locus YHR094C, strain hxt1, stronger effect = lower value 0.97 | locus YHR129C, strain ARP1, stronger effect = lower value 0.989 | locus YHR142W, strain chs7, stronger effect = lower value 0.974 | locus YHR200W, strain rpn10, stronger effect = lower value 0.994 | locus YIL066C, strain RNR3, stronger effect = lower value 0.992 | locus YIL073C, strain SPO22, stronger effect = lower value 0.928 | locus YIL125W, strain kgd1, stronger effect = lower value 0.988 | locus YIR030C, strain dcg1, stronger effect = lower value 0.989 | locus YJL092W, strain hpr5, stronger effect = lower value 0.99 | locus YJL095W, strain BCK1 (second series), stronger effect = lower value 0.985 | locus YJL095W, strain BCK1, stronger effect = lower value 0.977 and 1 | locus YJL115W, strain asf1, stronger effect = lower value 0.972 | locus YJL129C, strain trk1, stronger effect = lower value 0.992 | locus YJL134W, strain LCB3, stronger effect = lower value 0.992 | locus YJL154C, strain vps35, stronger effect = lower value 0.971 | locus YJL164C, strain tpk1, stronger effect = lower value 0.987 | locus YJL166W, strain qcr8, stronger effect = lower value 1 | locus YJL168C, strain set2, stronger effect = lower value 0.983 | locus YJL187C, strain SWE1 (second series), stronger effect = lower value 0.956 | locus YJR043C, strain POL32, stronger effect = lower value 0.996 | locus YJR066W, strain TOR1, stronger effect = lower value 0.989 | locus YJR075W, strain HOC1, stronger effect = lower value 0.978
